From ChEMBL document CHEMBL1201862, “PubChem BioAssay data set” (2004)
Screen size: about 420,000 compounds; about 50,000 (12%) were called active. Not shown: some 26% with an inconclusive outcome. No cut-off for these calls is given here. The full list was thinned out, with actives kept by preference.

These compounds were tested against Tyrosyl-DNA phosphodiesterase 1 (Homo sapiens) (UniProt Q9NUW8) (assay: qHTS for Inhibitors of human tyrosyl-DNA phosphodiesterase 1 (TDP1): qHTS in cells in presence of CPT.).
Assay type: functional

Sequence of Tyrosyl-DNA phosphodiesterase 1 (Homo sapiens) (Q9NUW8 whole entry): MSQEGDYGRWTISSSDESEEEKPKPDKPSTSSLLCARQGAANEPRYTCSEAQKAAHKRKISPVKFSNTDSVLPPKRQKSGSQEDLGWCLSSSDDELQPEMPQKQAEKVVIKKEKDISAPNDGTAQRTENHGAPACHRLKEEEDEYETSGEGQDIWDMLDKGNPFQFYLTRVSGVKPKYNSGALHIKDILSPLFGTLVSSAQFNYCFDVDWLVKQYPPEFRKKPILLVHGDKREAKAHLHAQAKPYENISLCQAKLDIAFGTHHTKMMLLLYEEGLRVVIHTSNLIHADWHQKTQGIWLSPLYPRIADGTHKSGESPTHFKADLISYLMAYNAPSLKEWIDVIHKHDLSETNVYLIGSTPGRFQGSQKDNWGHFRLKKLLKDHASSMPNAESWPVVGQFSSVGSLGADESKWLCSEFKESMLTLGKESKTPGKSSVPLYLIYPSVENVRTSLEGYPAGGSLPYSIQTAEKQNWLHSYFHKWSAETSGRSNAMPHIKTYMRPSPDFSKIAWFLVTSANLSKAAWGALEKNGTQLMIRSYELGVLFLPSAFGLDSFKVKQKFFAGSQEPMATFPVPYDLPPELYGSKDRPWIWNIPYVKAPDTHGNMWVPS

Potency, active:
Cc1cccc2c1N(CCCCI)C=S2C (stereo not given) 3.98 µM
COc1ccc(OC)c(/C=C/c2cccc3c2N(CCCCI)C=S3/C=C/c2cc(OC)ccc2OC)c1 (stereo not given) 6.31 µM
ICCCCN1C=S(CI)c2ccccc21 (stereo not given) 10 µM
CC(C)C(C)c1cccc2c1NC=S2C(C)C(C)C (stereo not given) 5.62 µM
COc1ccccc1/C=C/C(=O)c1cccs1 9.44 µM
